Experimental data reported in the supplement of paper PMC10849652.
About 8,800 targets were measured; listed, in parts, are those with a hit and a random draw of the rest. About 0.5% of all pairs of compound and target were hits.

Experiments:
Assay in all cases: log2 fold change, soluble protein after heating vs DMSO (PISA); higher = thermal stabilisation; K562 lysate, 10 uM; active = over 0.2 and 3.5 SD of the protein, either way, in both replicates (recomputed)
[1] = compound: C1=CC=C(C=C1)[C@H](COC2=CC3=C(C=C2)NC(=O)N3)NC(=O)C4=CC=CN(C4=O)CC5=CC(=C(C=C5)F)F
Outline: (§1)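 Soluble protein was defined as the supernatant remaining after 21,000xg for 90 min, following pooling of heated aliquots and adjustment to 0.5% NP-40 at 4°C. Before that, crude K562 extract at 1 mg/mL protein in PBS pH 7.4 with 1 mM MgCl2 was treated with 10 μM compound for 30 min and heated for 3 min across 48°C-58°C. Quantification used TMTpro 16plex LC-MS/MS with channel sums equalised, and values are log-two fold changes in thermal stability relative to solvent controls from duplicates.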

[2] = compound: CC1=C(SC2=C1C(=N[C@H](C3=NN=C(N32)C)CC(=O)N)C4=CC=C(C=C4)Cl)C
Outline: as §1

[3] = compound: CC1=C2C(=CC=C1)N=C(N(C2=O)C3=CC=CC=C3C)CN4C=NC5=C(N=CN=C54)N
Outline: as §1

[4] = compound: Cc1sc2c(c1C)C(c1ccc(Cl)cc1)=N[C@@H](CC(=O)OC(C)(C)C)c1nnc(C)n1-2
Outline: as §1

[5] = compound: c1ccc([C@@H]2C[C@H]2NC2CCNCC2)cc1
Outline: as §1

Measured: log2 fold change

LIG3 (UniProt P49916)
inactive: [1] -0.003 | [2] -0.018 | [3] -0.014 | [4] -0.035 | [5] 0.021

MAP11 (UniProt Q8WVR3)
Chain of UniProt Q8WVR3 (Q8WVR3 whole entry, looked up): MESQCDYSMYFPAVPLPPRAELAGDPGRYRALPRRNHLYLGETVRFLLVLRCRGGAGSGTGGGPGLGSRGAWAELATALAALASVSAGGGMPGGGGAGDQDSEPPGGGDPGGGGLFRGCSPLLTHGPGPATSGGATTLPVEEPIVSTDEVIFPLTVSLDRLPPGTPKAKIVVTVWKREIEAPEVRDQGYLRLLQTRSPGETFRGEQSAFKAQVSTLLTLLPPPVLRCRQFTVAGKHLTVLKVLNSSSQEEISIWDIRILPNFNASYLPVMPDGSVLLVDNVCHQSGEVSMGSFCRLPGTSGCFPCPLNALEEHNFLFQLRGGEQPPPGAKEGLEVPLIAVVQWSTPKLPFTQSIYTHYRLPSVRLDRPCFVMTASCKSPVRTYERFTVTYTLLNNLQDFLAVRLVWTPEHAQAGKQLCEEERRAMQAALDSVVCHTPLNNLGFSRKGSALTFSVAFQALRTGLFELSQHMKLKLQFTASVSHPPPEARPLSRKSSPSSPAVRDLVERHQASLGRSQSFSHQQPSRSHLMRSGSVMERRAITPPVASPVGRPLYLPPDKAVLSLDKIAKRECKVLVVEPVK
inactive: [1] -0.103 | [2] 0 | [3] -0.006 | [4] 0.063 | [5] -0.03

MARF1 (UniProt Q9Y4F3)
inactive: [1] -0.052 | [2] 0.013 | [3] 0.175 | [4] 0.024 | [5] -0.023

KIF22 (UniProt Q14807)
Chain of UniProt Q14807 (Q14807 whole entry, looked up): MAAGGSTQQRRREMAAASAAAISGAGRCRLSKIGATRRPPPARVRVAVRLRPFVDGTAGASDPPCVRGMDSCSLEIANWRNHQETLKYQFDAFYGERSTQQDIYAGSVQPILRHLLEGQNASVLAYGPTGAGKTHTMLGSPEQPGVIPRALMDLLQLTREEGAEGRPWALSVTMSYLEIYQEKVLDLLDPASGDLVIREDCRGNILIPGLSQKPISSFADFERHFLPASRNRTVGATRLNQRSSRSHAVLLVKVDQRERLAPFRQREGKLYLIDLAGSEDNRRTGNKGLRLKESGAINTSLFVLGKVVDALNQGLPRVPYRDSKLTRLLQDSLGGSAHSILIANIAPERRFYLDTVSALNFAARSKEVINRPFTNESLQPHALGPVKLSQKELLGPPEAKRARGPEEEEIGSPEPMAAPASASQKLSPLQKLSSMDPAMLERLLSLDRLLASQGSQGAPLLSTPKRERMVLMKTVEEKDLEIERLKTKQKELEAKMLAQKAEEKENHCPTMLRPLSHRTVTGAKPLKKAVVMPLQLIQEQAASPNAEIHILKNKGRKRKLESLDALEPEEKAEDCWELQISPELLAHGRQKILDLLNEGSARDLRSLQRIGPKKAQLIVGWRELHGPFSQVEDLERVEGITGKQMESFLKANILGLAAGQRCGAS
inactive: [1] 0.047 | [2] 0.077 | [3] 0.014 | [4] -0.159 | [5] -0.198

MRPL46 (UniProt Q9H2W6)
inactive: [1] 0.022 | [2] -0.012 | [3] 0.021 | [4] 0.026 | [5] 0.199

LYRM4 (UniProt Q9HD34)
Chain of UniProt Q9HD34 (Q9HD34 whole entry, looked up): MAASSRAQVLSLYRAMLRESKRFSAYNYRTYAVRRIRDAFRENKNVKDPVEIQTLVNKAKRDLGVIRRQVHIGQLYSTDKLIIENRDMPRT
inactive: [1] -0.03 | [2] 0.074 | [3] 0.077 | [4] 0.006 | [5] 0.004

MAP3K4 (UniProt Q9Y6R4)
Chain of UniProt Q9Y6R4 (Q9Y6R4 whole entry, looked up): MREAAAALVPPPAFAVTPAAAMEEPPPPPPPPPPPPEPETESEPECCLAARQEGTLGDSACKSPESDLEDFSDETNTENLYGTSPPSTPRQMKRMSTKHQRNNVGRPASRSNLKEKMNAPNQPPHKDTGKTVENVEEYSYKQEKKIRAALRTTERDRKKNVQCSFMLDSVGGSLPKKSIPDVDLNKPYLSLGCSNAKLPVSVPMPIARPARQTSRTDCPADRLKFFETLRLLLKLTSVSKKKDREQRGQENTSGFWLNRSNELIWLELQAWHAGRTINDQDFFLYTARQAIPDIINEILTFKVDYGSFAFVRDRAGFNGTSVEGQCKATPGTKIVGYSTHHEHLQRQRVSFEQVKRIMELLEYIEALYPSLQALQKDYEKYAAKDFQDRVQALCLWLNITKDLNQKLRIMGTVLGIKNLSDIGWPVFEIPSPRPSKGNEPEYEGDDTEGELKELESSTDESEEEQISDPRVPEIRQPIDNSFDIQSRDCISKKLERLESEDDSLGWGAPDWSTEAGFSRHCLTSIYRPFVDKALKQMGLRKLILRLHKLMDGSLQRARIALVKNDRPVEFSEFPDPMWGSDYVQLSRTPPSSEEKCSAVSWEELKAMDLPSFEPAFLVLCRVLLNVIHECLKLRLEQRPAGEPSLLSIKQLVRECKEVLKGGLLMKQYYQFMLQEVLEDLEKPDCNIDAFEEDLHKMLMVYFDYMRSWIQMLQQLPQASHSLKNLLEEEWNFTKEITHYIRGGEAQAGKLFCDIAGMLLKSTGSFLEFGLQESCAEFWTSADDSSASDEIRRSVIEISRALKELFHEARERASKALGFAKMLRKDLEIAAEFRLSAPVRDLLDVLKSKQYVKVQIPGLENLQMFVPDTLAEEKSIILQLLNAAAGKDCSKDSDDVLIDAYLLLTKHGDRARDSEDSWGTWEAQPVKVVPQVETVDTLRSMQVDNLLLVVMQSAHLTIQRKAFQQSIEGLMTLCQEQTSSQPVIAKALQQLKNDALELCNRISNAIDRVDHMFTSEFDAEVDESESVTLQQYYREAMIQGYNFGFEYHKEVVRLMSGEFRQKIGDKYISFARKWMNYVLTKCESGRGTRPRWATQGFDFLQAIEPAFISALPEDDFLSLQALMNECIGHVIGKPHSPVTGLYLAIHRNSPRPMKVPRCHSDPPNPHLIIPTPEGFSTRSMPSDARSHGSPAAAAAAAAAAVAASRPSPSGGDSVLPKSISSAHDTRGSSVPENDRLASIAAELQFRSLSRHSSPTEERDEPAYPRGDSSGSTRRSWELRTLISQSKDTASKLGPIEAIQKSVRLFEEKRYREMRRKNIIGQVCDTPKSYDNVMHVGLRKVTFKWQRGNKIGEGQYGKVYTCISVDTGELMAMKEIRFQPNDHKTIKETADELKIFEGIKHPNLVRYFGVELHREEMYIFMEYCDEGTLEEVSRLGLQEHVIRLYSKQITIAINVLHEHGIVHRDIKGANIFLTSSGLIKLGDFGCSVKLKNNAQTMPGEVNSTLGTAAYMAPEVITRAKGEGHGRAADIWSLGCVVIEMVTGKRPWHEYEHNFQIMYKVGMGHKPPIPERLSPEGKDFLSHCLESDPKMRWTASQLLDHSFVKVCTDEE
inactive: [1] 0.012 | [2] -0.079 | [3] -0.001 | [4] -0.03 | [5] -0.008

LIG4 (UniProt P49917)
inactive: [1] -0.04 | [2] 0.083 | [3] -0.056 | [4] -0.002 | [5] 0.078

KIF14 (UniProt Q15058)
inactive: [1] 0.028 | [2] -0.148 | [3] 0.059 | [4] -0.012 | [5] 0.039

MAPK9 (UniProt P45984)
Chain of UniProt P45984 (P45984 whole entry, looked up): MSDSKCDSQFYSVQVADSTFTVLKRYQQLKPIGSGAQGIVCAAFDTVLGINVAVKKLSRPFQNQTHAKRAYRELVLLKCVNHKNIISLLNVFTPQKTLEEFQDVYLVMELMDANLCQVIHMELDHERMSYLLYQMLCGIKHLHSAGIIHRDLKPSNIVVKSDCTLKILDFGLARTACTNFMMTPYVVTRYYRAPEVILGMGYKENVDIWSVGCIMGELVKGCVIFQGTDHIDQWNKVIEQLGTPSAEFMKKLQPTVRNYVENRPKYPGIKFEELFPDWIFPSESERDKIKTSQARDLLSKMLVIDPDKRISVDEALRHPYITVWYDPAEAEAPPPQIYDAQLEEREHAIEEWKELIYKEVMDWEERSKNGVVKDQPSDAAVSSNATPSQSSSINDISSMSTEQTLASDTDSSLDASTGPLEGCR
inactive: [1] -0.021 | [2] 0.013 | [3] 0.045 | [4] -0.071 | [5] 0.033

MAPKAPK5 (UniProt Q8IW41)
Chain of UniProt Q8IW41 (Q8IW41 whole entry, looked up): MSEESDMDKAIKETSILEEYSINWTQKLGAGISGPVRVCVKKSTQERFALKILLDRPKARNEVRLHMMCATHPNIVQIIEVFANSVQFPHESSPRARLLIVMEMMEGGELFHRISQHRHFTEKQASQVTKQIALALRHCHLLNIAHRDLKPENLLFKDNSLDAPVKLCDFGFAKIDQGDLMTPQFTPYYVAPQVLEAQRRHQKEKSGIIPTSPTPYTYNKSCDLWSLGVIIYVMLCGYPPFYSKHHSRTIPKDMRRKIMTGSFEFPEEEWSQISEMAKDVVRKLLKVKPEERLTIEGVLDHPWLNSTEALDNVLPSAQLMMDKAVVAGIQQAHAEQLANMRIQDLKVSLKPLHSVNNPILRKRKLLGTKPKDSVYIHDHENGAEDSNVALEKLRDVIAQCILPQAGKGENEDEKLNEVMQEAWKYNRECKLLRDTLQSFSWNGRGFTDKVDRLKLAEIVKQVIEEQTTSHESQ
inactive: [1] 0.034 | [2] 0.027 | [3] 0.014 | [4] 0.013 | [5] 0.01

LBR (UniProt Q14739)
Chain of UniProt Q14739 (Q14739 whole entry, looked up): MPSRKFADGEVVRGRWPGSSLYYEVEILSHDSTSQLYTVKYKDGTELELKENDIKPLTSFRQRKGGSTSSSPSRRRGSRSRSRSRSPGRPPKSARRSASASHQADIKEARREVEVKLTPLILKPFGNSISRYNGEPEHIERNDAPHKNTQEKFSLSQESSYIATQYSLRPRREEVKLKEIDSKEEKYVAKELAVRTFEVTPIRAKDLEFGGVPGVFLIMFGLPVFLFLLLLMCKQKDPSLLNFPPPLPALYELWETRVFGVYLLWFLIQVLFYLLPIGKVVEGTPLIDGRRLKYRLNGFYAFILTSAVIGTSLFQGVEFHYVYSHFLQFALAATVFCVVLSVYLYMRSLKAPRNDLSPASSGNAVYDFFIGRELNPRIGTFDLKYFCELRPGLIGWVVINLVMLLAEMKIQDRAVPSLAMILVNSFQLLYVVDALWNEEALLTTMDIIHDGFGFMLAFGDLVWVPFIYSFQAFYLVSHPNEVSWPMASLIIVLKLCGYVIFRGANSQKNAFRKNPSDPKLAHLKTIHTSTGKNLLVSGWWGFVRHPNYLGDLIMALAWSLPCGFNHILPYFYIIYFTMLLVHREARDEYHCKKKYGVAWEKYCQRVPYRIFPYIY
inactive: [1] -0.018 | [2] 0.045 | [3] 0.04 | [4] 0.007 | [5] 0.117

MGST1 (UniProt P10620)
Chain of UniProt P10620 (P10620 whole entry, looked up): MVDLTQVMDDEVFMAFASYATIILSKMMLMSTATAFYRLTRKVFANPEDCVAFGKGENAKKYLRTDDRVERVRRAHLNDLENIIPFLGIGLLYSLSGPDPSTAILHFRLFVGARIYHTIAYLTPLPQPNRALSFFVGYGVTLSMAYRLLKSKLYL
inactive: [1] -0.08 | [2] 0.005 | [3] 0 | [4] -0.056 | [5] 0.022
